From the supplement of paper PMC3334620
Over roughly 33,000 sequences, “E-score (-0.5 to 0.5)” has its median near -0.043; the highest 2% begin near 0.37. The list comes from a sample in which the highest values are over-represented; it also holds similar and randomly drawn sequences.

Target: T1, Upc2 (UniProt Q12151)
T1 sequence: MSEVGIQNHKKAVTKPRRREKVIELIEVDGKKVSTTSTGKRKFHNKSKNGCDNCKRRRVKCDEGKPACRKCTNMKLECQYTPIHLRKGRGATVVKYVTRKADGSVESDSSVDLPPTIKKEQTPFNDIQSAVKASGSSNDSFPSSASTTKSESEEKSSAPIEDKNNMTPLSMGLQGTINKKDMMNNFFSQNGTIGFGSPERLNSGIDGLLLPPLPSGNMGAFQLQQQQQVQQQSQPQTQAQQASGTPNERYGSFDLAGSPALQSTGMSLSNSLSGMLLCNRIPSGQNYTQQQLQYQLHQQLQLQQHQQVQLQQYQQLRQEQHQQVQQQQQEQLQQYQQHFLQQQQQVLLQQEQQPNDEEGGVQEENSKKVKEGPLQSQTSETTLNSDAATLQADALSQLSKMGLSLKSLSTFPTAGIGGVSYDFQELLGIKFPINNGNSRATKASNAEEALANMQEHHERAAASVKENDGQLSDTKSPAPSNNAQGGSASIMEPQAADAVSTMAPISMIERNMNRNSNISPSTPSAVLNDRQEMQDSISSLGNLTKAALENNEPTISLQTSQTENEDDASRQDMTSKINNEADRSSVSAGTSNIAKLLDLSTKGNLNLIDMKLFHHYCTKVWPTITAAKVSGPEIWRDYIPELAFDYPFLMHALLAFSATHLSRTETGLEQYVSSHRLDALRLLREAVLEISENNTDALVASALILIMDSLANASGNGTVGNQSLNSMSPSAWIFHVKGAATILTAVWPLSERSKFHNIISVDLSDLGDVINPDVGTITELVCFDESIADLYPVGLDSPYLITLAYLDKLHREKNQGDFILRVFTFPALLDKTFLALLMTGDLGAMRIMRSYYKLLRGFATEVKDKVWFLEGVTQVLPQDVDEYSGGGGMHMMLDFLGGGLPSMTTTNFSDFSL
Assay: PBM E-score (8-mer binding enrichment) (E-score (-0.5 to 0.5)); higher = stronger / more preferred TF binding
Settings: protein concentration: 200 nM; construct: GST-full length
Description: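 Universal 'all 10-mer' protein binding microarrays (Agilent AMADID 015681) probed with GST-tagged S. cerevisiae TFs (full-length or DBD) made by in vitro transcription/translation (PURExpress), about 100-200 nM. Bound TF was detected with fluorescent anti-GST. Each ungapped 8-mer (which stands for itself and its reverse complement) is scored by the PBM enrichment score (E-score), a modified Wilcoxon-Mann-Whitney statistic from -0.5 to +0.5, computed with the Universal PBM Analysis Suite. Scale: above 0.35 generally sequence-specific binding.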

| Sequence | PBM E-score |
| --- | --- |
| ACGACTCT | 0.319 |
| AACTATCA | 0.134 |
| AACGAGGC | 0.444 |
| ACGACAGG | 0.359 |
| CCAACGAC | 0.0191 |
| AGAAACGC | -0.037 |
| ATTCGTTC | 0.428 |
| AATACCGC | -0.131 |
| AAGATCGT | 0.371 |
| ACGATTTG | 0.28 |
| ACTTACGC | -0.0998 |
| CGGGCATC | 0.0742 |
| CGCGTTCC | 0.223 |
| TCGCTTAA | 0.403 |
| ACGTATCA | 0.254 |
| GATTCGCA | 0.131 |
| AGCTCACT | -0.138 |
| TGAAGGCA | -0.0834 |
| CCGTACCA | 0.368 |
| GCACGGAA | -0.15 |
| TCACGAAA | -0.0654 |
| GAGTACGA | 0.375 |
| CCTATACC | 0.167 |
| TCGTTCAA | 0.459 |
| ATCGAGAT | -0.0275 |
| AGTATACC | 0.124 |

| Sequence | PBM E-score |
| --- | --- |
| CGTTAAAG | 0.4 |
| CACGAACC | 0.101 |
| GCTAGTGA | -0.115 |
| ACGTATGA | 0.243 |
| CTTACAGC | -0.0579 |
| AACGACTC | 0.401 |
| ACCTTGGG | -0.219 |
| CCGAGGTA | 0.125 |
| GGGTCAAC | -0.231 |
| GGTCGTAC | 0.462 |
| GAGTCGTA | 0.43 |
| AACAGATT | -0.0821 |
| AGACGGCC | -0.222 |
| ATTTCGTC | 0.0429 |
| CTCGCATA | 0.363 |
| GGGTACGA | 0.465 |
| AGAAGTTG | 0.0297 |
| GGGTACAA | -0.0246 |
| GGCGTAGA | 0.048 |
| AATGGGCA | -0.00586 |
| CGTTCCAG | 0.391 |
| ATAGTACA | 0.149 |
| AACTCGTA | 0.455 |
| ACCATTAC | 0.17 |
| AAACAGGA | -0.139 |
| AGTACAAG | -0.052 |

| Sequence | PBM E-score |
| --- | --- |
| AGAAACGG | 0.217 |
| ATCGTAGA | 0.337 |
| ACGTATAC | 0.445 |
| AAAGAATA | 0.091 |
| AGTCGTCC | -0.111 |
| CCCTCTCC | -0.339 |
| CCTCGTCG | 0.195 |
| CCATTTCA | -0.241 |
| CGTATGGA | 0.423 |
| ATAGTACC | -0.084 |
| AAACCGTC | -0.0199 |
| CTACGAAA | 0.272 |
| CGTTTGAG | 0.396 |
| ACGAGCCC | 0.358 |
| GTGCGTTA | 0.0729 |
| ACGTTGCG | 0.0848 |
| ACTTTACT | -0.151 |
| CGTAACGA | 0.374 |
| CATTCGTA | 0.416 |
| CCTCGTAG | 0.389 |
| TCGTTTCA | 0.406 |
| CCGCATAC | 0.197 |
| GTCTCGAA | -0.0265 |
| ACTATACT | 0.152 |
| CGTACCTA | 0.376 |
| CCGAGGGC | 0.094 |

| Sequence | PBM E-score |
| --- | --- |
| CAGTCGTA | 0.416 |
| GCGTAAAC | 0.352 |
| GCTTACTA | -0.0799 |
| CAAACGTA | 0.259 |
| ACTTCGTG | 0.0872 |
| GGAAACGA | 0.428 |
| CAGTCGCC | -0.196 |
| ACATGCGA | 0.128 |
| ATCCCCTC | -0.0985 |
| ATGGTACG | 0.388 |
| AGGTATAC | 0.339 |
| CGTAACGC | 0.324 |
| ACCCTGGC | -0.206 |
| CCACGAGC | -0.0694 |
| AAGAGTCA | -0.11 |
| AAGTACGA | 0.407 |
| AGATACGG | 0.307 |
| GATCGTCC | -0.151 |
| CTAGCTTC | -0.105 |
| ATACGAAA | 0.47 |
| CCGAAAAA | 0.0605 |
| CGTTCAAA | 0.369 |
| AGTTGATA | -0.0653 |
| GCCTCCCC | -0.149 |
| GCCCTTTA | -0.0758 |
| AAACGCTT | 0.156 |

| Sequence | PBM E-score |
| --- | --- |
| CCTTAACA | -0.0468 |
| AACTCGTG | 0.178 |
| CGGGAGGA | -0.157 |
| CTCGTAGA | 0.404 |
| GAGGTCGC | -0.042 |
| GAGAGGGA | -0.272 |
| CAGAACGA | 0.399 |
| CACAGATA | -0.136 |
| GAACATCA | -0.0243 |
| ACTGTACC | -0.077 |
| GACTGATC | -0.118 |
| CTTAAAAG | -0.0494 |
| GGGTCGAA | 0.0267 |
| GACCCGAA | -0.0162 |
| AAAGAGTT | -0.235 |
| GCTCGTGA | 0.00182 |
| TCGTAAGA | 0.399 |
| CTGCTCTA | -0.0369 |
| CCCAGCCC | -0.217 |
| CCTCACGA | -0.219 |
| CTAACCGC | 0.0621 |
| CGTACCCC | 0.391 |
| AGTACCCA | -0.131 |
| ACCTCGTC | 0.0626 |
| CGCGTACC | 0.302 |
| ACGAGGCA | 0.408 |

| Sequence | PBM E-score |
| --- | --- |
| AGTTTAAG | 0.0878 |
| CATTGGTA | -0.184 |
| ACGAGAAG | 0.277 |
| CGTACAGC | 0.446 |
| AGTACACC | 0.0771 |
| TCGTTAAA | 0.466 |
| CCAAACGC | 0.292 |
| TCCCTCGA | -0.0965 |
| ATACGGTG | 0.408 |
| GACGATAA | 0.111 |
| TAAATTGA | -0.0257 |
| AGGATAGG | -0.0689 |
| CTCTCGAA | -0.0265 |
| GATACGAA | 0.454 |
| CAAAACGA | 0.31 |
| ACTCGCCC | -0.205 |
| CAACGATA | 0.228 |
| GGCGTTGA | -0.0389 |
| ATCGACTG | 0.0556 |
| AAAACTAC | 0.137 |
| GCGTAGAA | 0.0848 |
| ACCGTAGA | 0.178 |
| CGTTTGAA | 0.35 |
| CATCGTAA | 0.389 |
| GGCACAAC | -0.279 |
| CGCTACGA | 0.421 |

| Sequence | PBM E-score |
| --- | --- |
| GCGTCGAA | -0.0193 |
| CCAACGAA | 0.109 |
| ACTGCAGG | -0.156 |
| ATTTACGG | 0.297 |
| ATTAACGA | 0.424 |
| CATACGTA | 0.315 |
| GTTACGGA | 0.233 |
| ATATACAA | -0.0498 |
| GGTCGTAA | 0.421 |
| GATACGGA | 0.278 |
| ATTCTAAA | 0.155 |
| GAACCGTA | 0.269 |
| AGCGACTA | 0.154 |
| ATGCTTAC | -0.0957 |
| ACGAGAAA | 0.349 |
| AGAGTGGG | 0.0465 |
| ACTTGGCC | -0.0135 |
| CCTGCCAA | -0.0976 |
| TGTCGTAA | 0.433 |
| CATAAACC | -0.075 |
